Results: the supplement of paper PMC8728848
This is one part of a sample in which the strongest signals are shown more often than they occur.

Assays:
Assay in all cases: glycan array binding signal (z-score within array); higher = stronger binding
Conditions in all cases: glycan notation: IUPAC condensed, linker removed; mutation: R201A
[1] = molecular target: Fuc(a1-2)Gal
Method in brief: (§1)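 Arrays were curated from the Consortium for Functional Glycomics database, 3228 in total, and kept only where the protein sequence was available. Binding is expressed as a within-array Z-score. This score was averaged across arrays of the same protein sequence at different concentrations or buffers and across linkers, and negative values can be read as non-binding.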

[2] = molecular target: Fuc(a1-2)Gal(b1-3)GalNAc(b1-3)Gal(a1-4)Gal(b1-4)Glc
Method in brief: as §1

[3] = molecular target: Fuc(a1-2)Gal(b1-3)GalNAc(b1-4)[Neu5Ac(a2-3)]Gal(b1-4)Glc
Method in brief: as §1

[4] = molecular target: Fuc(a1-2)Gal(b1-4)Glc
Method in brief: as §1

[5] = molecular target: Fuc(a1-2)[Gal(a1-3)]Gal(b1-3)GlcNAc
Method in brief: as §1

[6] = molecular target: Fuc(a1-2)[Gal(a1-3)]Gal(b1-4)GlcNAc(b1-2)Man(a1-3)[Fuc(a1-2)[Gal(a1-3)]Gal(b1-4)GlcNAc(b1-2)Man(a1-6)]Man(b1-4)GlcNAc(b1-4)GlcNAc
Method in brief: as §1

[7] = molecular target: Fuc(a1-2)[Gal(a1-3)]Gal(b1-4)GlcNAc(b1-3)[Fuc(a1-2)[Gal(a1-3)]Gal(b1-4)GlcNAc(b1-6)]GalNAc
Method in brief: as §1

[8] = molecular target: Fuc(a1-2)[Gal(a1-3)]Gal(b1-4)GlcNAc(b1-6)GalNAc
Method in brief: as §1

[9] = molecular target: Fuc(a1-2)[GalNAc(a1-3)]Gal(b1-4)GlcNAc(b1-2)Man(a1-3)[Fuc(a1-2)[GalNAc(a1-3)]Gal(b1-4)GlcNAc(b1-2)Man(a1-6)]Man(b1-4)GlcNAc(b1-4)[Fuc(a1-6)]GlcNAc
Method in brief: as §1

[10] = molecular target: Fuc(a1-2)[GalNAc(a1-3)]Gal(b1-4)GlcNAc(b1-3)Gal(b1-4)GlcNAc(b1-3)Gal(b1-4)GlcNAc
Method in brief: as §1

[11] = molecular target: Fuc(a1-3)[Gal(b1-4)]GlcNAc(b1-2)Man(a1-3)[Fuc(a1-3)[Gal(b1-4)]GlcNAc(b1-2)Man(a1-6)]Man(b1-4)GlcNAc(b1-4)[Fuc(a1-6)]GlcNAc
Method in brief: as §1

[12] = molecular target: Fuc(a1-3)[Gal3S(b1-4)]GlcNAc
Method in brief: as §1

[13] = molecular target: Fuc(a1-4)GlcNAc
Method in brief: as §1

[14] = molecular target: Gal(a1-3)Gal(b1-4)GlcNAc
Method in brief: as §1

[15] = molecular target: Gal(a1-3)Gal(b1-4)[Fuc(a1-3)]GlcNAc(b1-2)Man(a1-3)[Gal(a1-3)Gal(b1-4)[Fuc(a1-3)]GlcNAc(b1-2)Man(a1-6)]Man(b1-4)GlcNAc(b1-4)GlcNAc
Method in brief: as §1

[16] = molecular target: Gal(a1-4)Gal(b1-4)GlcNAc(b1-3)Gal(b1-4)Glc
Method in brief: as §1

[17] = molecular target: Gal(b1-3)GlcNAc(b1-2)Man(a1-3)[Gal(b1-3)GlcNAc(b1-2)Man(a1-6)]Man(b1-4)GlcNAc(b1-4)[Fuc(a1-6)]GlcNAc
Method in brief: as §1

[18] = molecular target: Gal(b1-3)GlcNAc(b1-2)Man(a1-3)[GlcNAc(b1-4)][Gal(b1-3)GlcNAc(b1-2)Man(a1-6)]Man(b1-4)GlcNAc(b1-4)GlcNAc
Method in brief: as §1

[19] = molecular target: Gal(b1-4)GlcNAc(b1-3)Gal(b1-3)GalNAc
Method in brief: as §1

[20] = molecular target: Gal(b1-4)GlcNAc(b1-3)Gal(b1-4)Glc
Method in brief: as §1

[21] = molecular target: Gal(b1-4)GlcNAc(b1-3)Gal(b1-4)GlcNAc(b1-3)Gal(b1-4)GlcNAc(b1-3)Gal(b1-4)GlcNAc(b1-3)Gal(b1-4)GlcNAc(b1-2)Man(a1-3)[Gal(b1-4)GlcNAc(b1-3)Gal(b1-4)GlcNAc(b1-3)Gal(b1-4)GlcNAc(b1-3)Gal(b1-4)GlcNAc(b1-3)Gal(b1-4)GlcNAc(b1-2)Man(a1-6)]Man(b1-4)GlcNAc(b1-4)GlcNAc
Method in brief: as §1

[22] = molecular target: Gal(b1-4)GlcNAc(b1-3)Gal(b1-4)GlcNAc(b1-3)Gal(b1-4)GlcNAc(b1-3)Gal(b1-4)GlcNAc(b1-3)Gal(b1-4)GlcNAc(b1-3)Gal(b1-4)GlcNAc(b1-2)Man(a1-3)[Gal(b1-4)GlcNAc(b1-3)Gal(b1-4)GlcNAc(b1-3)Gal(b1-4)GlcNAc(b1-3)Gal(b1-4)GlcNAc(b1-3)Gal(b1-4)GlcNAc(b1-3)Gal(b1-4)GlcNAc(b1-2)Man(a1-6)]Man(b1-4)GlcNAc(b1-4)GlcNAc
Method in brief: as §1

[23] = molecular target: Gal3S6S(b1-4)GlcNAc6S
Method in brief: as §1

[24] = molecular target: Gal6P(b1-4)GlcNAc
Method in brief: as §1

[25] = molecular target: GalNAc(a1-3)Gal
Method in brief: as §1

[26] = molecular target: GalNAc(b1-3)Gal(a1-4)Gal(b1-4)GlcNAc
Method in brief: as §1

[27] = molecular target: GalNAc3S(b1-4)GlcNAc
Method in brief: as §1

[28] = molecular target: Glc(a1-6)Glc(a1-6)Glc(a1-6)Glc
Method in brief: as §1

[29] = molecular target: Glc(b1-4)Glc
Method in brief: as §1

[30] = molecular target: GlcA(b1-3)GlcNAc
Method in brief: as §1

[31] = molecular target: GlcNAc(b1-2)Man(a1-3)[GlcNAc(b1-2)Man(a1-6)]Man(b1-4)GlcNAc(b1-4)[Fuc(a1-6)]GlcNAc
Method in brief: as §1

[32] = molecular target: GlcNAc(b1-3)Fuc
Method in brief: as §1

[33] = molecular target: GlcNAc(b1-3)Gal
Method in brief: as §1

[34] = molecular target: GlcNAc(b1-3)Gal(b1-4)GlcNAc
Method in brief: as §1

[35] = molecular target: GlcNAc(b1-3)Gal(b1-4)GlcNAc(b1-2)Man(a1-3)[GlcNAc(b1-3)Gal(b1-4)GlcNAc(b1-2)Man(a1-6)]Man(b1-4)GlcNAc(b1-4)[Fuc(a1-6)]GlcNAc
Method in brief: as §1

[36] = molecular target: GlcNAc(b1-4)Gal(b1-4)GlcNAc
Method in brief: as §1

[37] = molecular target: GlcNAc(b1-4)GlcNAc
Method in brief: as §1

[38] = molecular target: GlcNAc(b1-4)GlcNAc(b1-4)GlcNAc
Method in brief: as §1

[39] = molecular target: GlcNAc(b1-6)GalNAc
Method in brief: as §1

[40] = molecular target: GlcNAc6S(b1-3)Gal(b1-4)GlcNAc
Method in brief: as §1

[41] = molecular target: Kdn(a2-3)Gal(b1-4)[Fuc(a1-3)]GlcNAc
Method in brief: as §1

[42] = molecular target: Man(a1-2)Man(a1-3)Man
Method in brief: as §1

[43] = molecular target: Neu5Ac(a2-3)Gal(b1-3)GalNAc(b1-4)[Neu5Ac(a2-3)]Gal(b1-4)Glc
Method in brief: as §1

[44] = molecular target: Neu5Ac(a2-3)Gal(b1-3)GlcNAc(b1-2)[Neu5Ac(a2-3)Gal(b1-3)GlcNAc(b1-4)]Man(a1-6)[Neu5Ac(a2-3)Gal(b1-3)GlcNAc(b1-2)Man(a1-3)]Man(b1-4)GlcNAc(b1-4)GlcNAc
Method in brief: as §1

[45] = molecular target: Neu5Ac(a2-3)Gal(b1-3)GlcNAc6S
Method in brief: as §1

[46] = molecular target: Neu5Ac(a2-3)Gal(b1-4)Glc
Method in brief: as §1

[47] = molecular target: Neu5Ac(a2-3)Gal(b1-4)GlcNAc(b1-2)Man(a1-3)[Neu5Ac(a2-6)Gal(b1-4)GlcNAc(b1-2)Man(a1-6)]Man(b1-4)GlcNAc(b1-4)GlcNAc
Method in brief: as §1

[48] = molecular target: Neu5Ac(a2-3)Gal(b1-4)GlcNAc(b1-3)Gal(b1-4)GlcNAc
Method in brief: as §1

[49] = molecular target: Neu5Ac(a2-3)Gal(b1-4)[Fuc(a1-3)]GlcNAc(b1-3)Gal(b1-4)GlcNAc
Method in brief: as §1

[50] = molecular target: Neu5Ac(a2-6)Gal(b1-4)GlcNAc(b1-2)Man(a1-6)Man(b1-4)GlcNAc(b1-4)GlcNAc
Method in brief: as §1

[51] = molecular target: Neu5Ac(a2-6)Gal(b1-4)GlcNAc(b1-3)Gal(b1-4)GlcNAc(b1-3)GalNAc
Method in brief: as §1

[52] = molecular target: Neu5Ac(a2-6)Gal(b1-4)GlcNAc(b1-6)[Gal(b1-3)GlcNAc(b1-3)]Gal(b1-4)Glc
Method in brief: as §1

B1: OS9 (Arabidopsis thaliana) (protein)
chain: MRGSHHHHHHGMASMTGGQQMGRDLYDDDDKSRLQIFPAHLVGTFSRNNREPKYKIEFLPEDSPFHPGDNLESMVMLDKHGNRFLCYLPKEEKATSGWTSSQQNISTVMMETQQLVKLKTPDELLQPLSEKCLFRQEGWWSYEFCHQKYVRQLHVEDENKIVQEFFLGTFDPEATAAFNQTVSDASTDASQRYHSHVYTNGTTCDLTGSPAEVEVRFVCAETRAMVTSITELSTCKYALTVQCPTLCKHPLFQLEKPVSHTIHCNAIPVEEDATRNKEEQAVDESPKMIADS
- glycan array binding signal (z-score) [1]: 0.581
- glycan array binding signal (z-score) [2]: -0.131
- glycan array binding signal (z-score) [3]: -0.246
- glycan array binding signal (z-score) [4]: -0.732
- glycan array binding signal (z-score) [5]: -0.124
- glycan array binding signal (z-score) [6]: -0.237
- glycan array binding signal (z-score) [7]: 1.25
- glycan array binding signal (z-score) [8]: -0.223
- glycan array binding signal (z-score) [9]: -0.739
- glycan array binding signal (z-score) [10]: 2.49
- glycan array binding signal (z-score) [11]: 3.48
- glycan array binding signal (z-score) [12]: 0.043
- glycan array binding signal (z-score) [13]: 2.18
- glycan array binding signal (z-score) [14]: -0.929
- glycan array binding signal (z-score) [15]: 0.205
- glycan array binding signal (z-score) [16]: -0.456
- glycan array binding signal (z-score) [17]: -0.307
- glycan array binding signal (z-score) [18]: -0.686
- glycan array binding signal (z-score) [19]: -0.513
- glycan array binding signal (z-score) [20]: -0.35
- glycan array binding signal (z-score) [21]: -0.257
- glycan array binding signal (z-score) [22]: 0.133
- glycan array binding signal (z-score) [23]: 3.98
- glycan array binding signal (z-score) [24]: -0.208
- glycan array binding signal (z-score) [25]: 1.39
- glycan array binding signal (z-score) [26]: 2.17
- glycan array binding signal (z-score) [27]: 2.29
- glycan array binding signal (z-score) [28]: -1.12
- glycan array binding signal (z-score) [29]: 2.1
- glycan array binding signal (z-score) [30]: 1.54
- glycan array binding signal (z-score) [31]: 0.257
- glycan array binding signal (z-score) [32]: 0.403
- glycan array binding signal (z-score) [33]: -0.422
- glycan array binding signal (z-score) [34]: -0.104
- glycan array binding signal (z-score) [35]: 2.59
- glycan array binding signal (z-score) [36]: 0.805
- glycan array binding signal (z-score) [37]: 8.22
- glycan array binding signal (z-score) [38]: 0.6
- glycan array binding signal (z-score) [39]: -0.498
- glycan array binding signal (z-score) [40]: -0.224
- glycan array binding signal (z-score) [41]: 0.82
- glycan array binding signal (z-score) [42]: 0.874
- glycan array binding signal (z-score) [43]: -0.662
- glycan array binding signal (z-score) [44]: -1.14
- glycan array binding signal (z-score) [45]: -0.775
- glycan array binding signal (z-score) [46]: 2.08
- glycan array binding signal (z-score) [47]: -0.425
- glycan array binding signal (z-score) [48]: 0.1
- glycan array binding signal (z-score) [49]: 1.98
- glycan array binding signal (z-score) [50]: -0.225
- glycan array binding signal (z-score) [51]: 0.709
- glycan array binding signal (z-score) [52]: -0.933
